Reference: PubChem BioAssay AID1567 (National Center for Advancing Translational Sciences (NCATS), 2009)
Results filed as inconclusive are left out. A call without a number means that no potency is given here. Activity calls are given as the source filed them. Calls follow the shape of the dose curve; as a rule, active = well fitted inhibition curve with a large enough effect; inconclusive = small, poorly fitted or top-dose-only effect, or effect the other way; inactive = no such curve, though single readings can be large or run the other way.

Each compound was assayed against Thyroid hormone receptor beta (Homo sapiens) (UniProt P10828) (assay: Cell-based Gene Reporter Secondary Assay to Characterize qHTS Inhibitors of the Interaction of Thyroid Hormone Receptor and Steroid Receptor Coregulator 2). Conditions: WRO cells TRbeta TRE-luciferase, T3-stimulated, 16 h; series mostly up to 29.9 µM.
Chain of Thyroid hormone receptor beta (Homo sapiens) (P10828 whole entry, looked up): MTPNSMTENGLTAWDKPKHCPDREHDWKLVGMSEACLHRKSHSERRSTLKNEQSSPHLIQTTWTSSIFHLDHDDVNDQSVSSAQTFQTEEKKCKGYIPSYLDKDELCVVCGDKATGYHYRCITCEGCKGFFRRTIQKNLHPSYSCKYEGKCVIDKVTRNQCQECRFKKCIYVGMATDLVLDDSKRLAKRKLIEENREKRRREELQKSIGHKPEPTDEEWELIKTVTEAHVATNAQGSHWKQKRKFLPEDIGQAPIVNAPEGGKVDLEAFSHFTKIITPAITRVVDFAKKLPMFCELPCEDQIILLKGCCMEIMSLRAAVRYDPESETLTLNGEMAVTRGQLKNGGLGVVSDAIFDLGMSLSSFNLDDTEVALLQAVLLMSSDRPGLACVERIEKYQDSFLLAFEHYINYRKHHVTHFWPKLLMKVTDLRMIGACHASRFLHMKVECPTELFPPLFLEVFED
Text: NIH Molecular Libraries Probe Production Network [MLPCN] NIH Chemical Genomics Center [NCGC] MLPCN Grant: DK058080 Assay Provider: R. Kip Guy, St. Jude Children's Research Hospital NCGC Assay Overview: Thyroid receptor (TR) regulates many homeostatic processes including basal metabolism, cardiovascular function, body weight, and lipid trafficking. TR modulators are potential therapeutics for obesity and hyperlipidemias but current thyroid analogs have undesirable side effects, particularly cardiac stimulation. This secondary assay characterized selected actives identified in the qHTS for Inhibitors of the Interaction of Thyroid Hormone Receptor and Steroid Receptor Coregulator 2. The human follicular thyroid carcinoma cell line WRO (kindly provided by Dr. M. D. Ringel) stably expresses TRbeta and a luciferase reporter gene fused to TR response element. The addition of T3 ligand elevates expression of the TRE luciferase reporter. This assay measures the transcriptional activity of compounds.
NCGC Assay Protocol Summary: Cells were maintained in RPMI 1640 culture medium supplemented with 10% heat-inactivated FBS, 0.33 mg/ml hygromycin, 0.33 mg/ml geneticin, 50 units/ml penicillin, 50 ug/ml streptomycin. Cells were harvested and resuspended at 330,000 cells/ml in assay medium (50% DMEM 50% F-12 medium without Phenol-Red (Cellgro #16-405-CV), L-glutamine, 10% heat inactivated and charcoal treated FBS, 100 uM non-essential amino acid, 50 units/ml penicillin, 50 ug/ml streptomycin). Cells were dispensed at 10,000 cells/30 ul/well into 384 well plates (Corning 3917) and incubated 12 h at 37 C and 5% CO2. Compounds and T3 (100nM final concentration) were added using a pin tool and plates were incubated 16 h incubation at 37 C and 5% CO2. Following incubation, plates were equilibrated at ambient temperature for 30 min, 30 ul of Bright-Glo (Promega) was added and luminescence was detected by an EnVision (PerkinElmer).
In the case of `CN1c2ccccc2C(C)(C)C12C=Nc1c(ccc3ccccc13)O2` (stereo not given), the Potency is reported as 4.47 µM (active).
For `Cc1nc2ccccc2n2c(O)c(CC(=O)O)cc12`, the Potency was “inactive”.
`CCOc1ccc(NC(=O)C(c2ccccn2)N(C(=O)CCl)c2ccc(F)cc2)cc1` (stereo not given) was tested, and the Potency was “inactive”.
For `CC1=NN(Cc2ccccc2)C(=O)C1`, the Potency was “inactive”.
In the case of `CC1=NN(c2ccc(F)cc2)C(=O)C1C(c1cccc(O)c1)c1c(C)[nH]n(-c2ccc(F)cc2)c1=O` (stereo not given), the Potency is reported as “inactive”.
In the case of `CN(C)c1cc(Cl)c2nonc2c1N`, the Potency is reported as “inactive”.
`Cc1nnc(SCC(=O)Nc2ccc(N(C)C)cc2)[nH]c1=O` was tested, and the Potency was “inactive”.
With `Nc1cccnc1Sc1cc(Cl)c(Cl)cc1Cl` the Potency was “inactive”.
For `CCSc1ncc(Cl)c(C(=O)Nc2nc3ccc(OC)cc3s2)n1`, the Potency was “inactive”.
`CCC(NC(=O)Nc1ccc(O)cc1)(C(F)(F)F)C(F)(F)F` was tested, and the Potency was “inactive”.
For `CN1CCc2ccc3c4c2[C@]1(C)Cc1cccc(c1-4)OCO3`, the Potency was 7.94 µM (active).
With `COc1ccc2ccc3c(c2c1)N=CC1(O3)N(C)c2ccccc2C1(C)C` (stereo not given) the Potency was “inactive”.
`Cc1cc(C)cc(OCC(=O)NCCc2nc3ccccc3[nH]2)c1` was tested, and the Potency was “inactive”.
`Cc1cccc(S(=O)(=O)c2cn(Cc3ccccc3)c3cc(N4CCC(C)CC4)c(F)cc3c2=O)c1` was tested, and the Potency was “inactive”.
`O=C(O)[C@H]1CN(CCCP(=O)(O)O)CCN1` was tested, and the Potency was “inactive”.
In the case of `CN1c2ccccc2C(C)(C)C12C=Nc1c(cc(N3CCOCC3)c3ccccc13)O2` (stereo not given), the Potency is reported as “inactive”.
With `COc1ccc(-c2nc(CS(=O)CC(=O)NCc3ccccn3)c(C)o2)cc1` (stereo not given) the Potency was “inactive”.
In the case of `COc1cc(NC(C)CCCN)c2ncccc2c1` (stereo not given), the Potency is reported as 22.4 µM (active).
With `CCOc1cc(C(c2c(C)[nH][nH]c2=O)c2c(C)[nH][nH]c2=O)ccc1OS(=O)(=O)c1ccc(C)cc1` the Potency was “inactive”.
With `C=CCSc1nnc2n(-c3ccccc3OC)c(=O)c3c4c(sc3n12)CCC4` the Potency was “inactive”.
For `CCC(CNc1cc(OC)cc2cccnc12)NC1CCCCC1` (stereo not given), the Potency was 6.31 µM (active).
With `CCc1ccc2c(c1)c1nc(C)sc1n2CC` the Potency was “inactive”.
`O=C(NNc1cc(N2CCOCC2)nc(N2CCOCC2)n1)c1ccc([N+](=O)[O-])cc1` was tested, and the Potency was “inactive”.
`C=CCNC(=O)/C(C#N)=C\c1cc(Cl)c(OCC)c(OC)c1` was tested, and the Potency was “inactive”.
`Cc1ccc(OC(=S)Nc2ccc(O)cc2)cc1` was tested, and the Potency was “inactive”.
In the case of `Nc1cc(-c2ccncc2)c[nH]c1=O`, the Potency is reported as 14.1 µM (active).
`Nc1cnccc1C(=O)O` was tested, and the Potency was “inactive”.
With `Cn1c(NNC(=O)c2c(F)cccc2F)cc(=O)n(C)c1=O` the Potency was “inactive”.
For `Cc1ccc(-c2nc(S(=O)(=O)c3ccc(F)cc3)c(SCC(=O)NCC3CCCO3)o2)cc1` (stereo not given), the Potency was “inactive”.
For `CCOC(=O)c1cnc2nc(NCc3ccc(OC)c(OC)c3)[nH]n2c1=O`, the Potency was “inactive”.
For `CCOc1cc(N2CCOCC2)c(OCC)cc1NC(C)C(=O)N1CCN(CC)CC1` (stereo not given), the Potency was “inactive”.
`COc1cc(NCCCC(C)N)c2ncccc2c1` (stereo not given) was tested, and the Potency was 3.16 µM (active).
`CCCc1nc2c(=O)n(C)c(=O)nc-2n(C)n1` was tested, and the Potency was 0.794 µM (active).
For `Cn1cc(/C=C2\SC(=S)N(NC(=O)c3ccccc3)C2=O)c2ccccc21`, the Potency was “inactive”.
With `O=c1cc(C23CC4CC(CC(C4)C2)C3)[nH][nH]1` the Potency was “inactive”.
`CN1N=C(C(C)(C)C)CC1=O` was tested, and the Potency was “inactive”.
`Cc1ccc2c(CC(=O)Nc3c(C(=O)c4ccc(F)cc4)oc4ccccc34)coc2c1C` was tested, and the Potency was “inactive”.
With `CCOC(=O)C(NC(=O)Nc1ccc(O)cc1)(c1ccccc1)C(F)(F)F` (stereo not given) the Potency was “inactive”.
For `O=C(Nc1nc2ccc(Cl)cc2s1)c1ccc(N2CCCCC2)c([N+](=O)[O-])c1`, the Potency was “inactive”.
`CC(NC(=O)Nc1ccc(O)cc1)(C(F)(F)F)C(F)(F)F` was tested, and the Potency was “inactive”.
